According to PubChem BioAssay (NCI):
The panel holds about 83,000 compounds, 20% with a hit somewhere; the sample as a whole holds those more often.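 For each line, cells grew in 96-well plates with the test compound present at a single concentration for 48 hours.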 Activity calls are given as the source filed them. The calls were made as follows: active = growth percent below 10; inactive = the rest.

Tests used:
Assay in all cases: NCI-60 one-dose screen, 48 h (100 = growth as untreated, 0 = no growth, -100 = all killed)
Conditions in all cases: 10 µM
[1] = system: EKVX NSCLC
[2] = system: SN12C renal
[3] = system: UO-31 renal
[4] = system: TK-10 renal
[5] = system: ACHN renal
[6] = system: CAKI-1 renal
[7] = system: A498 renal
[8] = system: CCRF-CEM leukemia
[9] = system: MOLT-4 leukemia
[10] = system: SR leukemia
[11] = system: RPMI-8226 leukemia
[12] = system: OVCAR-8 ovarian
[13] = system: OVCAR-5 ovarian
[14] = system: OVCAR-4 ovarian
[15] = system: SK-OV-3 ovarian
[16] = system: IGROV1 ovarian
[17] = system: OVCAR-3 ovarian
[18] = system: HS 578T breast
[19] = system: NCI/ADR-RES ovarian
[20] = system: T-47D breast

Measured: growth

CCN(CC)CCCOCCCNc1cc(OC)cc2cccnc12
inactive: [1] 96.4% | [2] 87.7% | [3] 95.7% | [4] 137% | [5] 97.5% | [6] 103% | [7] 72% | [8] 90.9% | [9] 105% | [10] 100% | [11] 80.3% | [12] 92.1% | [13] 102% | [14] 26.6% | [15] 97.3% | [16] 75.2% | [17] 65.9% | [18] 100% | [19] 95.4% | [20] 33.9%

COc1cc(CNc2ccccc2C(=O)N2CCN(C(=O)c3cc(-c4cc(OC)c(OC)c(OC)c4)n4nc(-c5ccccc5)cc4n3)CC2)cc(OC)c1OC
active: [7] -5.33% | [10] 8.84% | [17] 4.83%
inactive: [1] 63.6% | [2] 79.4% | [3] 19.1% | [4] 52.1% | [5] 51.8% | [6] 18.9% | [8] 58.8% | [9] 68% | [11] 52.1% | [12] 65.1% | [13] 88.1% | [14] 61.5% | [15] 59.9% | [16] 44.7% | [19] 15.6% | [20] 60.6%

Cc1occc1-c1nnc(SCC(=O)c2ccc(NC(=O)CC(C)C)cc2)o1
inactive: [1] 103% | [2] 107% | [3] 93.7% | [4] 123% | [5] 109% | [6] 84.1% | [7] 118% | [8] 93.4% | [9] 100% | [11] 77.7% | [12] 57% | [13] 105% | [14] 122% | [15] 121% | [16] 69.1% | [17] 104% | [18] 119% | [19] 104% | [20] 102%
active: [10] 7.85%

COc1ccc2c(c1)C(=O)c1c-2c(OCCN(C)C)nc2ccccc12
active: [3] -4.51% | [5] 9.68% | [9] 4.41% | [10] 1.16% | [16] -18.7%
inactive: [1] 44.7% | [2] 34.7% | [4] 43.3% | [6] 14.6% | [7] 65.8% | [8] 20.9% | [11] 17.4% | [12] 14.3% | [13] 63% | [14] 44.1% | [15] 61% | [17] 30.4% | [18] 41% | [19] 22.8% | [20] 48.2%

O=C1OCC2=C1C(c1cccc(Cl)c1)c1cc3c(cc1N2CCO)CCC3 (configuration not stated)
active: [7] -20.5% | [12] 4.21% | [17] -54.2% | [19] -23%
inactive: [1] 38.9% | [2] 21.1% | [3] 19% | [4] 56.6% | [5] 25.5% | [6] 11.2% | [8] 10.4% | [9] 13.7% | [10] 27.6% | [11] 17.3% | [13] 46.1% | [14] 50.4% | [15] 23.5% | [16] 15.9% | [20] 66.1%

Oc1[nH]c2ccc(Cl)cc2c1/C=c1/ccc2c(c1)N=C(c1cc(F)cc(F)c1)N=2
inactive: [1] 88.8% | [2] 86.3% | [3] 75.2% | [4] 100% | [5] 67.3% | [6] 58.6% | [7] 72.5% | [8] 16.6% | [9] 12.8% | [10] 13.9% | [11] 74.4% | [12] 77% | [13] 86.8% | [14] 68.5% | [15] 68% | [16] 53.6% | [18] 63% | [19] 54.2% | [20] 88.4%
active: [17] 7.12%

CCN(CC)CCCC(C)Nc1ccc2ccc(Cl)cc2n1 (configuration not stated)
inactive: [1] 103% | [2] 88.8% | [3] 85.8% | [4] 100% | [5] 98.5% | [6] 104% | [7] 92.3% | [8] 102% | [9] 96.5% | [10] 96.4% | [11] 97.3% | [12] 94.4% | [13] 102% | [14] 116% | [15] 104% | [16] 101% | [17] 97.8% | [18] 90.8% | [19] 98% | [20] 93.1%

N=c1nc(N)ncn1-c1ccccc1
inactive: [1] 99.7% | [2] 87.3% | [3] 94.5% | [4] 102% | [5] 101% | [6] 97.9% | [7] 83.8% | [8] 84.9% | [9] 109% | [10] 97.4% | [11] 97.7% | [12] 99.5% | [13] 95% | [14] 100% | [15] 96.3% | [16] 104% | [17] 116% | [18] 101% | [19] 102% | [20] 86.5%

Cc1ccc2oc3nc(C)c(C(=O)NCc4ccccc4)cc3c(=O)c2c1
inactive: [1] 77.1% | [2] 96.5% | [3] 63% | [4] 87.2% | [5] 63.8% | [6] 60.3% | [7] 104% | [8] 76.4% | [9] 64.3% | [10] 79.9% | [11] 86.1% | [12] 92.5% | [13] 86.8% | [14] 85.3% | [15] 116% | [16] 103% | [17] 99.7% | [18] 106% | [19] 63.4% | [20] 63.5%

COc1ccc(-c2nc3ncccn3c2-c2nnc(-c3ccc(F)cc3)o2)cc1
inactive: [1] 96% | [2] 91% | [3] 79.2% | [4] 113% | [5] 97.6% | [6] 100% | [7] 81% | [8] 94.4% | [9] 97.1% | [10] 108% | [11] 95.9% | [12] 92.4% | [13] 98.1% | [14] 96.6% | [15] 107% | [16] 110% | [17] 103% | [18] 96% | [19] 93.7% | [20] 98.2%

CCN(CC)CCOc1nc2ccccc2c2c1-c1ccc(OC)cc1C2=O
active: [3] -53.3% | [4] -1.29% | [5] -6.81% | [6] -28.6% | [8] 4.01% | [9] -2.16% | [10] -8.96% | [11] -14.3% | [12] 6.78% | [14] 6.09% | [16] -37.9% | [17] -18.6% | [18] 1.77% | [19] -12.8%
inactive: [1] 16% | [2] 18.1% | [7] 39.9% | [13] 25.8% | [15] 43.5% | [20] 47.1%

COc1ccc2c(c1)N(CCO)C1=C(C(=O)OC1)C2c1ccccc1 (configuration not stated)
inactive: [1] 45% | [2] 48.1% | [3] 47.1% | [4] 44.7% | [5] 48.6% | [6] 14.9% | [8] 20% | [9] 35.4% | [10] 20.7% | [11] 22% | [12] 29.6% | [13] 66.5% | [14] 69.5% | [15] 19.5% | [16] 43.3% | [20] 37.6%
active: [7] -5.47% | [17] -40.3% | [18] -5.25% | [19] -2.83%

O=C(Nc1ccncc1)C(=O)c1cn(S(=O)(=O)c2cc(Cl)cc(Cl)c2)c2ccccc12
inactive: [1] 52.3% | [2] 73.5% | [3] 75.2% | [4] 73.1% | [5] 68.4% | [6] 54.5% | [7] 63.1% | [8] 67.9% | [9] 73% | [10] 38% | [11] 57.1% | [12] 69.1% | [13] 89% | [14] 75.5% | [15] 97.2% | [16] 57.6% | [17] 59.7% | [18] 69.6% | [19] 55.3% | [20] 56.8%

CC(=O)c1cc(Br)ccc1O
inactive: [1] 107% | [2] 120% | [3] 98.7% | [4] 111% | [5] 105% | [6] 111% | [7] 106% | [8] 103% | [9] 101% | [10] 102% | [11] 105% | [12] 112% | [13] 92.3% | [14] 105% | [15] 126% | [16] 136% | [17] 118% | [19] 107% | [20] 114%

Cc1cc(C)c(CCc2cc(C)c(C)cc2C)cc1C
inactive: [1] 102% | [2] 107% | [3] 92.2% | [4] 117% | [5] 112% | [6] 94.1% | [7] 98.7% | [8] 93% | [9] 90.5% | [10] 90.4% | [11] 102% | [12] 102% | [13] 103% | [14] 92.9% | [15] 114% | [16] 111% | [17] 114% | [18] 108% | [19] 107% | [20] 114%

O=[N+]([O-])c1ccc(Oc2cccnc2)c([N+](=O)[O-])c1
inactive: [1] 93.9% | [2] 97% | [3] 58.3% | [4] 67.5% | [5] 72.4% | [7] 89.3% | [8] 20.1% | [9] 76.4% | [10] 21.1% | [11] 25.4% | [12] 91.7% | [13] 93.6% | [14] 50.2% | [15] 104% | [16] 92.2% | [17] 66.2% | [18] 81.9% | [19] 51.4% | [20] 61.1%
active: [6] -9.25%
